Screening results as filed in PubChem BioAssay.
DRD3 agonist: activates the human D3 dopamine receptor; max activation, %; actives 0.58% (n = 410,000); D3R DiscoveRx beta-arrestin cells, luminescence, 90 min; in the data active = max activation above about 30%; also: 0% is about no effect
Target sequence (P35462 whole entry, looked up): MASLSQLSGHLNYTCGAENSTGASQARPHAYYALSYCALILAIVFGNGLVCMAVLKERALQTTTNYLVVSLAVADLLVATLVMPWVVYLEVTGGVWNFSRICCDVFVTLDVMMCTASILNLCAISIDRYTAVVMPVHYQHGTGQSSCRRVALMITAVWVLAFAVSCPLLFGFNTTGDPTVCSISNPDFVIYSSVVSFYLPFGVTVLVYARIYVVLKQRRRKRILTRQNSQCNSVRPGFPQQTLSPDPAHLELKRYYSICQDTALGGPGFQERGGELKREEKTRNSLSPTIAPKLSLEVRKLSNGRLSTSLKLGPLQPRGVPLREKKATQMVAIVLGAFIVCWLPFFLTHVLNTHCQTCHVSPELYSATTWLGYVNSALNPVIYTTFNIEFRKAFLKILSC
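Cells at 1500/well, incubated overnight, then treated with pinned compounds (dopamine as control) for 90 min at 37 degrees C. DiscoveRx reagent added for 30 - 60 minutes at room temperature; luminescence read.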
D3 antag: blocks the human D3 dopamine receptor; D3R cells, DiscoveRx beta-arrestin luminescence, antagonist mode; hits give low values; max response, negative = inhibition, %; actives 2.5% (n = 360,000); in the data active = max response below about -50%; inconclusive = no clear call, values can overlap the other calls; also: % is scaled to controls: 0 for no effect and ±100 for the full control effect
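Cells plated overnight at 1500 cells/well, then exposed to library compounds with dopamine controls for 90 minutes at 37 degrees C. DiscoveRx reagent added for 30–60 minutes at room temperature; luminescence read, quantitative HTS format.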
TDP1 cell noCPT: qHTS for Inhibitors of human tyrosyl-DNA phosphodiesterase 1 (TDP1): qHTS in cells in absence of CPT; actives 15% (n = 420,000); AID 686978, 2013; DT40 Tdp1-/- hTDP1 cells, no CPT, ATP luminescence, 48 h; Potency, µM (highest dose often 46.2 µM), inactives show at the top dose activity change, negative = growth inhibition, hits mostly inhibitors; also: potency is read from the fitted curve at half-maximal effect; % is scaled to controls: 0 for no effect and ±100 for the full control effect; nearly all actives have a fitted effect of over 55% in size
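Chicken DT40 Tdp1-/- cells stably complemented with human TDP1 were seeded at 400 cells/well with DMSO in place of 20 nM camptothecin. After compound pinning, cells grew at least 48 hr at 37 °C; viability read by CellTiter-Glo luminescence.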
ClpP mod: qHTS Assay for Activators of ClpP; purified B. subtilis ClpP, FRET peptide cleavage, 20 min; Potency, µM (series often up to 57.5 µM), without a hit: at the top dose activity change, negative = active; actives 1.9% (n = 340,000); AID 651965, 2013; active = well fitted falling curve with a large enough effect; inconclusive = small, poorly fitted or top-dose-only effect; inactive = no such curve, though single readings can be large or run the other way; also: potency is read from the fitted curve at half-maximal effect; the source files actives as falling curves though it sought activators and does not explain the sign; nearly all actives have a fitted effect of over 65% in size
Target sequence (P80244 whole entry, looked up): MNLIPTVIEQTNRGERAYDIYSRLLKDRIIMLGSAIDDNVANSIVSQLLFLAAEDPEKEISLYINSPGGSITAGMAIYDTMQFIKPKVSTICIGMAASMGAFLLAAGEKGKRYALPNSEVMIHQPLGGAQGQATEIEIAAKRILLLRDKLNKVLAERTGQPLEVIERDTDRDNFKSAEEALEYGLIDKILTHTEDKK
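ClpP 10 microg/mL final, pH 8 Tris/KCl buffer with BSA, glycerol, Tween-20; compound pinned in; FRET-FV substrate; RT 20 min; Ex320/Em430; ΔFRET vs ADEP 5.8 microM, DMSO, no enzyme.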
IL1B secr inh: inhibitors of inflammasome signaling (IL-1 beta secretion) | AID 743279 | THP-1 LPS/ATP IL-1B secretion, AlphaLISA, 16 h; hits give low values | activity change, % at 57.5 µM | actives 4.7% (n = 360,000); in the data active = activity change below about -50%; inconclusive = mostly about -30% to -49%; also: % is scaled to controls: 0 for no effect and ±100 for the full control effect
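THP-1 cells pretreated 1 hr with compounds (up to 57.5 uM final), then stimulated with LPS (250 ng/mL final) plus ATP (1.25 mM final); secreted IL-1B measured by AlphaLISA after 16 hr, decreased signal indicating inhibition.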
DT40 TDP1 CPT: DT40-hTDP1 cell growth loss with CPT; chicken DT40 Tdp1-/-;hTDP1 cells + 20 nM CPT, ATP luminescence, 48 h; Potency, µM (highest dose often 46.2 µM), without a hit: at the top dose activity change, negative = growth inhibition, most hits filed as inhibitors; actives 12% (n = 420,000); also: potency is read from the fitted curve at half-maximal effect; % is scaled to controls: 0 for no effect and ±100 for the full control effect; nearly all actives have a fitted effect of over 55% in size
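Chicken DT40 Tdp1-/- cells stably complemented with human TDP1 were seeded at 400 cells/well in medium containing 20 nM camptothecin, exposed to pin-transferred compounds, and grown at 37 °C for at least 48 hr. Viability was read as ATP luminescence.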
Numbers without * were called inactive; [ ] = another dose, or the depositor's remark. An excerpt weighted towards active compounds, which were near 21% of everything screened. Unless noted, calls follow the shape of the dose curve; as a rule, active = well fitted inhibition curve with a large enough effect; inconclusive = small, poorly fitted or top-dose-only effect; inactive = flat fitted curve, though single readings scatter.

Results for COc1ccc(CNC(=O)c2ccc3c(c2)CCN3S(=O)(=O)c2ccc(C)cc2)cc1 ?
DRD3 agonist: 8.1; TDP1 cell noCPT: 13µM*; ClpP mod: 0.2%; DT40 TDP1 CPT: 10.3µM*

Results for O=c1c(O)c(-c2ccc(O)c(O)c2)oc2cc(O)ccc12 ?
DRD3 agonist: 18.2; D3 antag: 25.9; TDP1 cell noCPT: 6.68µM*; ClpP mod: -16.8%; IL1B secr inh: -83.5*; DT40 TDP1 CPT: 23.1µM*

Results for O=C(c1ccco1)N1CCN(Cc2cc(=O)c(OCc3ccc(F)cc3)co2)CC1 ?
DRD3 agonist: -1.0; D3 antag: 6.3; TDP1 cell noCPT: 7.4%; IL1B secr inh: -5.0; DT40 TDP1 CPT: inconclusive

How did CCOc1ccc(NC(=O)CSc2nnc(Cc3csc(C)n3)o2)cc1 do in these assays?
DRD3 agonist: -3.2; D3 antag: 5.3; TDP1 cell noCPT: 8.9%; ClpP mod: -0.3%; IL1B secr inh: 1.1; DT40 TDP1 CPT: -0.6%

Results for O=C(CSc1nnc(CNC(=O)c2ccccc2)o1)Nc1nccs1 ?
DRD3 agonist: 11.2; D3 antag: 12.3; TDP1 cell noCPT: inconclusive; ClpP mod: 1.4%; IL1B secr inh: inactive; DT40 TDP1 CPT: -24.8%

What do the screens show for `O=C(C1CC1)N1CCN(c2ccc(O)cc2)CC1`?
DRD3 agonist: -3.0; D3 antag: -25.5; TDP1 cell noCPT: inconclusive; ClpP mod: 0.1%; IL1B secr inh: 18.1; DT40 TDP1 CPT: inconclusive

What do the screens show for `NNC(=O)c1cc(Br)cs1`?
DRD3 agonist: -2.7; D3 antag: -1.1; TDP1 cell noCPT: 10.5%; ClpP mod: -2.0%; IL1B secr inh: 107.1; DT40 TDP1 CPT: inconclusive

Results for COc1ccc(S(=O)(=O)N2CCOC23CCN(C(=O)c2ccccc2OC)CC3)cc1 ?
DRD3 agonist: 6.0; D3 antag: 0.5; TDP1 cell noCPT: -25.8%; IL1B secr inh: -16.1; DT40 TDP1 CPT: 13.1%

Results for COc1ccc([N+](=O)[O-])cc1NC(=O)CCS(=O)(=O)c1ccc(Br)cc1 ?
DRD3 agonist: -15.4; D3 antag: -25.2; TDP1 cell noCPT: -17.2%; IL1B secr inh: 72.5; DT40 TDP1 CPT: -14.3%

How did COc1ccc(OCC(=O)NNC(=S)NC(=O)C2CC2)cc1 do in these assays?
DRD3 agonist: 31.2*; D3 antag: 6.6; TDP1 cell noCPT: inconclusive; ClpP mod: -0.8%; IL1B secr inh: 29.4; DT40 TDP1 CPT: 16.4µM*

What do the screens show for `Cc1ccc(NC(=O)CCN2CC(C)OC(C)C2)cc1` (centres undefined)?
DRD3 agonist: -13.4; D3 antag: 18.0; TDP1 cell noCPT: 1.3%; IL1B secr inh: 42.4; DT40 TDP1 CPT: 12.8%

Results for O=C(CCSc1nc(-c2ccco2)cc(C(F)(F)F)n1)NCc1cccs1 ?
DRD3 agonist: 0.1; D3 antag: -4.5; TDP1 cell noCPT: inconclusive; ClpP mod: -0.6%; IL1B secr inh: -9.1; DT40 TDP1 CPT: 16.4µM*

What do the screens show for `COC(=O)C(=Cc1ccc(-c2ccsc2C(=O)OC)o1)C(=O)OC`?
DRD3 agonist: -12.9; D3 antag: -5.6; TDP1 cell noCPT: inconclusive; DT40 TDP1 CPT: -19.1%

Results for CC(=O)c1ccc2cc3c(cc2c1)OCO3 ?
DRD3 agonist: 0.5; D3 antag: 9.1; TDP1 cell noCPT: inconclusive; ClpP mod: -21.9%; IL1B secr inh: 0.3; DT40 TDP1 CPT: -9.7%

What do the screens show for `CCC1CN(C(=O)Nc2cccc3c2CCCC3)c2ccccc2O1` (centres undefined)?
DRD3 agonist: -7.4; TDP1 cell noCPT: 16.4µM*; ClpP mod: -2.2%; DT40 TDP1 CPT: inconclusive

What do the screens show for `CC(C)c1ccc(/C=C2\SC(N3CCCC3)=NC2=O)cc1`?
DRD3 agonist: -0.7; D3 antag: -8.5; TDP1 cell noCPT: 23.1µM*; ClpP mod: 1.5%; IL1B secr inh: inconclusive; DT40 TDP1 CPT: inconclusive

How did COc1cc(CNC(C)(C)CO)cc(Br)c1OCc1ccc(Cl)cc1Cl do in these assays?
DRD3 agonist: 1.4; D3 antag: -2.3; TDP1 cell noCPT: inconclusive; ClpP mod: -2.8%; IL1B secr inh: inconclusive; DT40 TDP1 CPT: inconclusive

What do the screens show for `O=C(Nc1cccc(Cl)c1Cl)c1ccncc1`?
DRD3 agonist: 3.1; D3 antag: 11.3; TDP1 cell noCPT: -10.4%; ClpP mod: 0.2%; IL1B secr inh: -51.0*; DT40 TDP1 CPT: -10.7%

How did N#CCC(=O)N/N=C/c1coc2ccccc2c1=O do in these assays?
DRD3 agonist: 10.1; D3 antag: 1.2; TDP1 cell noCPT: 5.4%; ClpP mod: -1.0%; IL1B secr inh: 7.6; DT40 TDP1 CPT: 21.5%

How did COc1cc(S(=O)(=O)NCc2ccc3c(c2)OCO3)ccc1F do in these assays?
DRD3 agonist: 5.8; D3 antag: 5.1; TDP1 cell noCPT: -5.5%; ClpP mod: 1.1%; IL1B secr inh: -0.5; DT40 TDP1 CPT: -18.7%

Results for Cn1nc(-c2ccc3c(c2)OCCO3)c2ccccc2c1=O ?
DRD3 agonist: 16.9; D3 antag: 15.3; TDP1 cell noCPT: 20.6µM*; IL1B secr inh: 36.6; DT40 TDP1 CPT: inconclusive

Results for O=C(C[C@H]1C/C=C\CC[C@@H](Cc2ccc(F)cc2)C(=O)O[C@@H](c2ccccc2)CNC1=O)N[C@@H](CO)Cc1ccccc1 ?
DRD3 agonist: 15.9; D3 antag: 29.3; TDP1 cell noCPT: -18.0%; ClpP mod: 0.9%; IL1B secr inh: 29.0; DT40 TDP1 CPT: -20.2%

Results for COc1ccc(S(=O)(=O)Nc2cc(SCC(=O)O)c(O)c3ccccc23)cc1 ?
DRD3 agonist: -6.5; D3 antag: -21.2; TDP1 cell noCPT: 5.17µM*; ClpP mod: 35.5%; IL1B secr inh: -58.7*; DT40 TDP1 CPT: 3.26µM*

What do the screens show for `Cc1ccc(-c2cc(=O)c3cc(C)ccc3[nH]2)cc1`?
DRD3 agonist: -22.8; D3 antag: -1.8; TDP1 cell noCPT: 3.66µM*; ClpP mod: 5.6%; IL1B secr inh: 56.9; DT40 TDP1 CPT: 5.17µM*

How did Cc1ccccc1-c1ccc(/C=C2/SC(N3CCOCC3)=NC2=O)o1 do in these assays?
DRD3 agonist: 8.8; D3 antag: 11.1; TDP1 cell noCPT: 7.31µM*; ClpP mod: -2.3%; IL1B secr inh: -75.5*; DT40 TDP1 CPT: 2.91µM*

Results for CCN1CCN(c2ccc(S(=O)(=O)N3CCCCC3)cc2NC(=O)COc2ccc(Cl)c(C)c2)CC1 ?
DRD3 agonist: -21.7; D3 antag: inconclusive; TDP1 cell noCPT: 13µM*; ClpP mod: -7.4%; IL1B secr inh: -12.2; DT40 TDP1 CPT: 16.4µM*

What do the screens show for `CC(=O)Nc1nc2ccc(S(=O)(=O)N3CCCC3)cc2s1`?
DRD3 agonist: -4.3; D3 antag: -8.0; TDP1 cell noCPT: -17.6%; ClpP mod: -1.2%; IL1B secr inh: 69.6; DT40 TDP1 CPT: inconclusive
